Bioassay records as filed in PubChem BioAssay.
Shown are actives, neighbours in structure and some others; about 0.82% of the full set was active somewhere.
Cathepsin G inh: cathepsin G (human) inhibition. P08311. purified enzyme, AMC-tetrapeptide fluorescence, pooled mixtures. inhibition, % at 5 µM (by protocol). 62,000 compounds, 0.2% hits. AID 581;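 active = inhibition above 20% in each of the two mixture wells holding the compound; inactive = inhibition of 20% or less in either well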;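 note: 0% = enzyme control without mixture and 100% = blank lacking enzyme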
Target sequence (P08311 21-244 limits assumed): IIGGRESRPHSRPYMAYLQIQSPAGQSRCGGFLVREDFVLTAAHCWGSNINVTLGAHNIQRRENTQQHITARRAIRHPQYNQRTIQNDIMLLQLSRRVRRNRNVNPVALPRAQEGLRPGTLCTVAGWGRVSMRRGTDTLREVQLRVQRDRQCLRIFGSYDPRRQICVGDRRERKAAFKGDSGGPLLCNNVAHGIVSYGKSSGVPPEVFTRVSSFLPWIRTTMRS
MMP-13 inhibitor: blocks human MMP13 activity; MMP-13 fTHP FRET cleavage, Mca fluorescence; inhibition, % at 4 µM; 65,000 compounds, 0.07% hits;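 active = inhibition above the mean of compound-free control plate wells plus 3 SD, cut at about 14% in these data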;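 note: 0% = DMSO wells and 100% = wells with reference MMP-13 inhibitor after basal subtraction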
WNV protease inh: WNV NS2B-NS3 proteinase inhibition | 65,000 compounds, 0.18% hits | P06935 | AID 577 | z-score (concentration not given with the values) | WNV NS2B-NS3 protease, fluorogenic substrate Ex360/Em465; stronger effect = lower value; in the data active = z-score below about -3
Target sequence (P06935 1371-1501 limits assumed): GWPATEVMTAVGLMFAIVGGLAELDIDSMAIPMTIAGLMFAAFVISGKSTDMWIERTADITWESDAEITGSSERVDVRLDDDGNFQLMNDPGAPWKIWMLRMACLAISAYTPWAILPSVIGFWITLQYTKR
Target sequence (P06935 1502-1679 limits assumed): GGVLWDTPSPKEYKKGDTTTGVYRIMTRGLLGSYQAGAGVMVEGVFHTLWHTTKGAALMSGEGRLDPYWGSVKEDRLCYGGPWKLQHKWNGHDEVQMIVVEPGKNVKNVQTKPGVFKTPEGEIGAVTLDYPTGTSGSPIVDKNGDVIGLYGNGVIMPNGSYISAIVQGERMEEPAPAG
FXIIa mix inh: blocks human factor XIIa in pooled compound mixtures. purified FXIIa, fluorogenic substrate. inhibition, % at 5 µM. 62,000 compounds, 0.2% hits. AID 684;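 note: 0% = enzyme without compound and 100% = no enzyme blank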
C1s inh: human complement C1s inhibition; purified C1s, fluorogenic AMC substrate, pooled mixtures; mean inhibition % of two 10-compound mixtures (stronger effect = higher value), % at 5 µM (by protocol); 62,000 compounds, 0.16% hits; AID 538;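 active = inhibition above 20% in each of the two 10-compound mixture wells holding the compound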;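 note: 0% = enzyme wells lacking compound mixture and 100% = no-enzyme blank wells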
FXIa mix inh: blocks human factor XIa in pooled compound mixtures; P03951; purified FXIa, fluorogenic substrate; inhibition, % at 5 µM; 62,000 compounds, 0.19% hits; AID 680;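 note: each value is inhibition by a whole ten-compound pool holding the compound; 0% = enzyme with no mixture and 100% = wells lacking enzyme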
* marks the source's active call; other numbers are inactive results; · = no result shown. Cut-off read from the data, not from the text of the source, unless noted: active = inhibition above about 20% (passing the limit was not always enough); inactive = the rest.

SMILES	Cathepsin G inh	MMP-13 inhibitor	WNV protease inh	FXIIa mix inh	C1s inh	FXIa mix inh
COc1ccccc1-c1cc(C(F)(F)F)nc(N2CCOCC2)n1	10	-2	-0.81	2	4	22*
COc1cc(NC(=O)c2cccs2)c(OC)cc1NC(=O)CCn1nnc2ccccc21	15	3	-0.15	-1	21*	10
Cc1cc(C(=O)OCC(=O)NCCc2ccccc2)c(C)o1	9	-6	-1	-1	18	16
Cn1cc(C(=O)c2ccc(Cl)cc2)cc1-c1nc2ccccc2n1C	-10	7	0.78	-16	-51	-5
CC(=O)Nc1nc(-c2cccs2)cs1	-9	-2	-0.4	-18	-127	-9
COCCOC(=O)C1=C(C)NC2=C(C(=O)CC(C)(C)C2)C1c1cc2c(cc1Br)OCO2 (configuration not stated)	-3	-17	1.1	5	-5	2
COc1cccc(NC(=O)Cc2ccccc2)c1	-13	-4	1	11	-13	-1
CCOc1ccccc1N(CC(=O)O)S(=O)(=O)c1ccccc1	46	5	-0.77	-5	-3	40*
COc1ccc(S(=O)(=O)N2CCCN(S(=O)(=O)c3ccc(OC)cc3C)CC2)c(C)c1	1	6	0.27	10	-9	2
CCn1c(SCC(=O)C(C)(C)C)nnc1-c1ccccn1	7	16*	0.24	-17	13	5
O=C(NCc1ccccc1)N(Cc1nc2ccccc2c(=O)[nH]1)C1CCCC1	-13	-22	1.3	9	-17	4
CCOC(=O)c1c(NC(N)=O)sc(C)c1C	15	3	1.7	7	19	29*
Cc1nc2sccn2c1-c1nc(C2CC2)c(C(=O)c2ccc3c(c2)NC(=O)CO3)s1	2	-18	-0.11	1	-3	8
Fc1ccc(-c2cc(C(F)(F)F)nc(N3CCCCC3)n2)cc1	-2	5	-0.64	21*	1	1
CCCCOCCCNC(=O)N[C@@H](CC(C)C)C(=O)O	6	4	-3.7*	8	-37	-7
CC(=O)N(CC(=O)O)c1ccccc1C(=O)O	6	·	-0.39	11	1	0
CCS(=O)(=O)Nc1ccc(-c2ccc(NS(=O)(=O)CC)c(OC)c2)cc1OC	9	-10	-0.14	-2	8	6
CCOC(=O)N1CCN(C(=O)CN(c2cccc(C)c2)S(=O)(=O)c2ccccc2)CC1	3	2	-0.64	2	2	4
NC1C2CN(c3nc4c(cc3F)c(=O)c(C(=O)O)cn4-c3ccc(F)cc3F)CC12 (configuration not stated)	2	-9	-0.95	3	8	13
Cc1ccc(-n2c(SCC(=O)N3CCCC3)nc3c(c2=O)SCC3)cc1	11	-1	0.08	1	21*	7
COCCn1c(=S)[nH]c2ncccc2c1=O	50	0	1.1	8	-9	38*
O=C(c1noc2c1CCc1ccccc1-2)N1CCOCC1	37*	3	1.6	10	-12	3
CC(C)N1CCc2c(sc(NC(=O)c3ccc(S(=O)(=O)N4CCOCC4)cc3)c2C(N)=O)C1	-2	14*	-0.92	1	2	1
O=C(O)CC(C(=O)OC1CCCCC1)N1CCOCC1 (configuration not stated)	6	8	-0.56	9	-27	4
CC12CCC(C(=O)NCC3CCCO3)(OC1=O)C2(C)C (configuration not stated)	43	6	-0.82	4	45	42*
SMILES	Cathepsin G inh	MMP-13 inhibitor	WNV protease inh	FXIIa mix inh	C1s inh	FXIa mix inh
O=C(CC(NS(=O)(=O)c1ccc(Cl)cc1)c1ccco1)NCc1ccco1 (configuration not stated)	10	-15	2.4	70*	15	4
CC(C)C[C@H](NC(=O)NC(C)C)C(=O)O	3	4	0.86	2	-2	10
Cc1noc(NS(=O)(=O)c2ccc(NC(=O)CSc3nc4ccccc4s3)cc2)c1C	32	1	-0.1	2	13	52*
CCCn1c(N)c(C(=O)CN2CCN(S(=O)(=O)c3cccs3)CC2)c(=O)[nH]c1=O	7	0	-0.62	6	4	7
COC(=O)c1cc(C)sc1NC(=O)c1cccnc1	11	1	-1.2	-1	17	3
COc1cccc(OC)c1OCCCc1c(C)n[nH]c1C	9	0	1.1	9	16	-1
Cc1ccccc1NC(=O)NCCN1C(=O)C2C3C=CC(C3)C2C1=O (configuration not stated)	5	-1	1	1	-12	-7
O=C(CCc1ccccc1)Nc1nc2n(n1)C(c1ccc(Cl)cc1)CC(=O)N2 (configuration not stated)	3	-3	-3.4*	-12	-10	3
CC(=O)c1cn(CC(=O)NCc2ccc3c(c2)OCO3)c2ccccc12	14	1	0.02	2	64*	7
CCOC(=O)c1[nH]c2ccccc2c1NC(=O)CC	-1	-2	-4*	12	1	9
O=C(COc1ccc(Cl)cc1)OCC(=O)N1CCCCCC1	-2	0	0.59	0	0	27*
CCOC(=O)C1=C(C)NC(=O)C1CC(=O)Nc1ccccc1 (configuration not stated)	·	0	-0.9	·	·	·
CCN1CCc2c(sc(NC(=O)c3ccc(S(=O)(=O)N4CCOCC4)cc3)c2C(N)=O)C1	-1	2	-1.9	3	-7	3
O=C1NC(=S)SC1=C1CCCCCC1	13	-6	-1.3	8	4	-1
COc1ccc(S(=O)(=O)Nc2ccccn2)cc1OC	-1	4	1.1	8	10	1
O=C(O)CSCc1ccc(Cl)cc1	13	2	0.07	65*	11	5
COc1ccc(OC)c(Nc2nc(-c3cccs3)cs2)c1	2	2	-0.6	6	2	16
CCOc1ccccc1NC(=O)C1CCN(S(=O)(=O)c2cccc3cccnc23)CC1	-3	-3	-1.7	1	-4	13
CC(=O)Nc1ccc(N/C=C/C(=O)c2ccco2)cc1	1	8	-0.006	0	1	16
CCC1SC2=NC(C)=C(C(=O)OCCOC)C(c3ccc(C(=O)OC)cc3)N2C1=O (configuration not stated)	·	-1	-0.4	·	·	·
O=C(NCCS(=O)CCNC(=O)C(F)(F)F)C(F)(F)F	6	-4	0.31	4	1	3
O=C(c1ccco1)N1CCN=C1SCc1c(F)cccc1Cl	1	4	1	11	-97	29*
O=C(c1noc2c1CCc1ccccc1-2)N1CCCc2ccccc21	39*	2	-0.42	-20	-32	9
O=C1c2ccccc2C(=O)N1c1nc(-c2cccs2)cs1	15	0	0.37	20*	13	2
N#Cc1cc2c(nc1SCc1ccncc1)CCC2	3	-2	-0.48	6	-60	-8
